A selection: hits, their analogues and other compounds. The true share with any hit is near 15%.
RORgamma inh – blocks mouse ROR gamma transcriptional activity; P51450; Drosophila S2 Gal4-RORgamma UAS-luciferase reporter, 20 h; Potency, µM (highest dose often 53.6 µM), for inactives: top-dose activity change, negative = inhibition, usual class: inhibitors; 310,000 compounds, 5.4% hits; further: nearly all actives have a fitted effect of over 60% in size
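ROR gamma transcriptional activity was tracked as Gal4-UAS luciferase output in stably transfected Drosophila Schneider cells, with compound added 1 hr before 700 uM copper sulfate induction and a 20 hr ambient-temperature incubation.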
ELG1 DNA repair – ELG1-dependent DNA repair inhibition; HEK293T ELG1-luciferase reporter, luminescence, 16 h; DNA damage induced by 5-fluorouridine; Potency, µM (top dose mostly 46.1 µM), inactives show at the highest dose activity change, negative = inhibition, actives largely listed as inhibitors; 330,000 compounds, 2.3% hits; further: nearly all actives have a fitted effect of over 55% in size
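Step one: seed 2,000 cells per well. Step two: pin-transfer compound or DMSO alongside 5-fluorouridine. Step three: incubate 16 hr, 37 °C, 5% CO2. Step four: add ONE-Glo, wait 30 min, read luminescence.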
Gal4-VP16 FLuc – inhibits Gal4-VP16 luciferase reporter, ROR gamma counter-screen; 310,000 compounds, 3.5% hits; Drosophila S2 Gal4-VP16 UAS-luciferase, luminescence, 20 h; Potency, µM (top dose mostly 53.6 µM), inactives show at the top dose activity, negative = inhibition, hits mostly inhibitors;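 further: Gal4-VP16 expression switched on by copper sulfate through the metallothionein promoter; nearly all actives have a fitted effect of over 50% in size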
TDP1 cell CPT – growth inhibition of DT40 Tdp1-/-;hTDP1 cells with camptothecin (screen for TDP1 inhibitors). chicken DT40 Tdp1-/-;hTDP1 cells + 20 nM CPT, ATP luminescence, 48 h. Potency, µM (top dose mostly 46.2 µM), without a hit: at the highest dose activity change, negative = growth inhibition, usual class: inhibitors. 420,000 compounds, 12% hits. AID 686979; further: nearly all actives have a fitted effect of over 55% in size
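Chicken DT40 Tdp1-/- cells stably complemented with human TDP1 were seeded at 400 cells/well in medium containing 20 nM camptothecin, exposed to pin-transferred compounds, and grown at 37 °C for at least 48 hr. Viability was read as ATP luminescence.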
12-LOX inh – blocks human arachidonate 12S-lipoxygenase. P18054. purified 12hLO, xylenol orange hydroperoxide absorbance. Potency, µM (titrated, usually from 108 µM), for inactives: at the highest dose activity change, negative = inhibition, most hits filed as inhibitors. 580,000 compounds, 1.1% hits. AID 1671190
Target sequence (P18054 whole entry, looked up): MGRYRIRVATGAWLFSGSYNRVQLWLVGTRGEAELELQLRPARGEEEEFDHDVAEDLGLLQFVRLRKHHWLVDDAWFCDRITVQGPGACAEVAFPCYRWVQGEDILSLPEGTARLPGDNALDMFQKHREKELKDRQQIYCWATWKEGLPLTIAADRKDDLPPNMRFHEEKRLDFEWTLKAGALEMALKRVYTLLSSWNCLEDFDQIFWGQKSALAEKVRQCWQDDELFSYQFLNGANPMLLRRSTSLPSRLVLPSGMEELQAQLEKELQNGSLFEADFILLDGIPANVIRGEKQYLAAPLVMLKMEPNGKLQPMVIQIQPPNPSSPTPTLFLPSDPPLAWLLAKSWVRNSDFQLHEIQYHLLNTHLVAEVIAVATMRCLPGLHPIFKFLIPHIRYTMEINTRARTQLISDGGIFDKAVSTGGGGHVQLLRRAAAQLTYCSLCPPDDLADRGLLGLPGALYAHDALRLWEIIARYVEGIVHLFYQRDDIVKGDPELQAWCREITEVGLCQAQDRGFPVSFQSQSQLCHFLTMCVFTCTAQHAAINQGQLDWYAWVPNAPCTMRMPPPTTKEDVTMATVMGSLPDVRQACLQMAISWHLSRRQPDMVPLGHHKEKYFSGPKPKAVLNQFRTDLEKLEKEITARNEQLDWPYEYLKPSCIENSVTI
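Purified human 12hLO at 150 nM in 25 mM Hepes, 0.01% Triton X-100, pH 7.0, preincubated 15 min at room temperature with compound. Reaction started with 40 uM arachidonic acid, 30 min at room temperature. Hydroperoxide measured by Fe-xylenol orange, 573/405 nm absorbance ratio.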
DT40 TDP1 no CPT – qHTS for Inhibitors of human tyrosyl-DNA phosphodiesterase 1 (TDP1): qHTS in cells in absence of CPT. DT40 Tdp1-/- hTDP1 cells, no CPT, ATP luminescence, 48 h. Potency, µM (highest dose often 46.2 µM), for the others: at the top dose activity change, negative = growth inhibition, most hits filed as inhibitors. 420,000 compounds, 15% hits; further: nearly all actives have a fitted effect of over 55% in size
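Readout: luminescence from CellTiter-Glo after 30 min in the dark at RT. Cells: DT40 Tdp1-/- with stable hTDP1, 400/well. Exposure: compounds alone, ≥48 hr, 37 °C.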
Numbers without * were called inactive; ? = inconclusive; · = no result given; [ ] = another dose, or the depositor's remark. The call rests on the fitted dose curve; in most records, active means well fitted curve in the direction sought with a large enough effect; inconclusive means small, poorly fitted or top-dose-only effect, or another doubt; inactive means no such curve, though single readings can be large; an effect the other way counts as inactive or inconclusive. On the % scale 0 is the no-effect control and ±100 the full control effect; potency means the concentration at half of the fitted maximal effect.

SMILES	RORgamma inh	ELG1 DNA repair	Gal4-VP16 FLuc	TDP1 cell CPT	12-LOX inh	DT40 TDP1 no CPT
CCN(CC)S(=O)(=O)c1ccc(=O)n(Cc2noc(CC(C)C)n2)c1	·	·	·	·	6.5%	·
Nc1cccc(-n2nnnc2CN2CCOCC2)c1	3.1%	-9.1%	-14.4%	?	-14.5%	16.4µM*
O=C1c2ccc3c4c(ccc(c24)C(=O)N1CCCCO)C(=O)N(CCCCO)C3=O	8.91µM*	2.06µM*	1.8%[10 µM]	2.06µM*	-3.7%	2.59µM*
Cc1cc(C(=O)N/N=C/c2cccc([N+](=O)[O-])c2)c(C)n1-c1ccccc1	42.3%	?	-8.2%	?	-29.6%	23.1µM*
CCOC(=O)N1CCN(S(=O)(=O)c2c(C)cc(C)cc2C)CC1	0.8%	-6.4%	-2.7%	-5.7%	-44.0%	?
COc1ccc(C[C@@H]2CN3C(=NC[C@@H]3C)N2C[C@H](C)NC(=O)c2ccc(C)c(Br)c2)cc1	1.8%	0.0%	1.8%	18.4µM*	-21.2%	14.6µM*
CC(C)CC1C(=O)N(Cc2cn(CCC3OCCCO3)nn2)CCS(=O)(=O)N1Cc1ccc(-c2cccc(CO)c2)cc1 (stereo not drawn)	·	·	·	-25.7%	?	?
COc1ccc(/C=N/NC(=O)CCSc2nc3ccccc3s2)cc1OC	-13.8%	?	-2.7%	13µM*	3.7%	29.1µM*
COc1ccc2oc(C(=O)OC(C)C(=O)N3CCC(C)CC3)c(C)c2c1 (stereo not drawn)	·	?	·	?	365.9%	14.6µM*
CN(C)C(=O)N1CCn2nc(CNC(=O)c3cccc(-n4cnnc4)c3)cc2C1	·	·	·	·	90.2%	·
CC(C(=O)N1CCN(Cc2ccccc2)CC1)n1nc(C(=O)O)c2ccccc2c1=O (stereo not drawn)	·	·	·	·	2.4%	·
CC(=O)OCCN(C)c1cc(SC(C)C)c2nonc2c1[N+](=O)[O-]	?	2.0%	29.2%	13µM*	-26.6%	16.4µM*
COc1ccc(/C=C2\SC(=S)N(N3CCOCC3)C2=O)c(OC)c1	6.7%	10.3%	-0.6%	-24.0%	27.1%	16.4µM*
CN1C(=O)CS(=O)(=O)C12CCN(C(=O)c1ccc(F)c(F)c1)CC2	·	·	·	·	46.0%	·
CC(C)CCN1CCOc2cc(C(=O)Nc3nccs3)ccc2C1	·	·	·	·	73.5%[176 µM]	·
Cc1nc2cc(NC(=O)COc3ccc(C#N)cc3)ccc2o1	·	·	·	·	-22.5%	·
CCn1cc(C(=O)NC2CCCc3c2cnn3-c2cccc(C)c2C)cn1 (stereo not drawn)	-7.1%	?	1.26µM*	·	-1.0%	·
O=S(=O)(NCCc1nnc2ccc(SCc3ccccc3)nn12)c1ccccc1	·	·	·	·	28.9%	·
CCOC(=O)c1nnc(-c2ccccc2)nc1N1CCSCC1	9.5%	6.6%	-2.0%[10 µM]	-14.3%	-19.0%	?
COC(=O)c1c(NC(=O)/C=C/C(=O)O)sc(C)c1-c1ccc(C(C)C)cc1	?	-18.0%	-27.7%	4.61µM*	-1.5%	20.6µM*
CCN(c1ccc(OC)cc1)S(=O)(=O)N1CCCC(C(=O)NC(C)c2ccccc2)C1 (stereo not drawn)	·	·	·	·	409.2%	·
O=C(Nc1ccccn1)c1ccc(CN(c2ccccc2)S(=O)(=O)c2ccccc2)cc1	-16.2%	18.3µM*	1.4%	?	13.2%	?
COc1ccc(-c2nc3cc(NC(=O)c4cc5ccccc5o4)ccc3o2)cc1	·	·	·	?	0.0%	16.4µM*
O=C(N/N=C/c1ccc([N+](=O)[O-])cc1)c1cccs1	?	?	-4.1%	?	-12.0%	-22.4%
Cc1cccc(N2CCN(C(=O)c3noc4c3CCCCC4)CC2)c1C	·	·	·	?	-18.4%	-50.7%
Cc1cc(C)cc(Cn2c(C)c(C(=O)N(C)Cc3ccc(F)cc3)sc2=O)c1	·	·	·	?	2.2%	?
C=C1C(=O)c2sccc2C(c2ccc(OC)c(OC)c2)C1COC(C)=O (stereo not drawn)	·	·	·	0.517µM*	-16.5%	0.231µM*
CC(=O)CSc1nc2cc3c(cc2cc1C#N)OCCO3	41.8%	?	-5.0%[10 µM]	14.6µM*	9.5%	?

Screening results: PubChem, National Center for Advancing Translational Sciences (NCATS)
